Where “and” joins values, the source holds several entries; their conditions need not be identical. Identical values can stand only once. Inconclusive results are not listed. Some structures have more than one record in an assay (separate samples or runs), and their calls can disagree. Calls of active or inactive are those of the source. Unless noted, the call rests on the fitted dose curve; in most records, active means well fitted curve in the direction sought with a large enough effect in the repeat runs; inconclusive means weak or mixed curves; inactive means no such curve, though single readings can be large; an effect the other way counts as inactive or inconclusive.

Assay [1] can be described thus: qHTS assay to identify small molecule antagonists of the estrogen receptor alpha (ER-alpha) signaling pathway using the BG1 cell line in the presence of 0.1 nM 17-beta-estradiol - cell viability counter screen (AID 1259241). Further: nearly all actives have a fitted effect of over 40% in size. Further: potency means the concentration at half of the fitted maximal effect. An outline of the steps: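 CellTiter-Fluor read (30 min, 37C) on ER-alpha/ERE-luc VM7Luc4E2 cells; 22 hr compound treatment; agonist 0.1 nM E2 final; same-well multiplex.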
A general note: In qHTS, concentration-response curves come from the screen itself.

Assay [2] in a line: qHTS assay to identify small molecule antagonists of the androgen receptor (AR) signaling pathway using the MDA cell line in the presence of 0.5 nM R1881 - cell viability counter screen (AID 1259242). Further: nearly all actives have a fitted effect of over 45% in size. Further: potency means the concentration at half of the fitted maximal effect. An outline of the steps: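 MDA-kb2 cells (human breast carcinoma, stably carrying MMTV-luciferase reporter) were exposed to compounds with 0.5 nM R1881 (final) for 16 hr at 37C, 0% CO2; viability then read as live-cell protease fluorescence (CellTiter-Fluor, 30 min) in the same wells.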

Assay [3] deals with Estrogen receptor (Homo sapiens) (UniProt P03372). In words: qHTS assay to identify small molecule antagonists of the estrogen receptor alpha (ER-alpha) signaling pathway using the BG1 cell line in the presence of 0.1 nM 17-beta-estradiol (AID 1259244). Further: nearly all actives have a fitted effect of over 50% in size. Further: potency means the concentration at half of the fitted maximal effect. An outline of the steps: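 VM7Luc4E2 cells (endogenous full-length ER-alpha, stable 4xERE-luciferase) were grown 5 days in phenol red-free medium with charcoal-stripped FBS, then exposed 22 h at 37C to compounds plus 0.1 nM (final) 17beta-estradiol; ONE-Glo luminescence read-out.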

Assay [4] is described as follows: qHTS assay to identify small molecule HDAC inhibitors (AID 1259364). Further: nearly all actives have a fitted effect of over 45% in size. Further: potency means the concentration at half of the fitted maximal effect. On activity change, negative = inhibition: top concentration of the series differs between compounds. An outline of the steps: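 Wild-type HCT-116 cells were plated overnight, exposed to compounds for 2 h at 37 °C, then given HDAC-Glo class I/II luminogenic reagent for 30 min at room temperature before luminescence was read.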
A short description of assay [5]: qHTS assay to identify small molecule HDAC inhibitors - cell viability counter screen (AID 1259365). Further: series mostly up to about 92 µM; nearly all actives have a fitted effect of over 50% in size. The method, boiled down:
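To flag cytotoxic hits, 1,500 wild-type HCT-116 cells per well, plated the day before, receive test compounds for 2hr at 37 C before CellTiter-Glo reagent and a luminescence read.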

The nature of assay [6]: qHTS assay to identify small molecule antagonists of the sonic hedgehog signaling (Shh) pathway - cell viability counter screen (AID 1259367). Further: nearly all actives have a fitted effect of over 55% in size. Further: potency means the concentration at half of the fitted maximal effect. The method, boiled down: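 After a 4 hr settling period, 3T3 Gli1-Luc cells were treated with DMSO-dissolved chemicals and conditioned medium, kept 24 hr at 37C in 5% CO2, and assayed for viability by CellTiter-Fluor fluorescence following 1 hr reagent incubation.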

Assay [7] can be described thus: qHTS assay to identify small molecule agonists of the sonic hedgehog signaling (Shh) pathway (AID 1259368; calls by dose curve; further: series mostly up to about 92 µM; nearly all actives have a fitted effect of over 15% in size). An outline of the steps: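 NIH/3T3-derived 3T3Gli1-Luc cells carrying a stably integrated Gli1 response element–firefly luciferase reporter were plated, left 4 hr at 37 C, then given compounds in DMSO for 24 hr. Luminescence was read 30 min after adding luciferase reagent.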

The nature of assay [8]: qHTS assay to identify small molecule agonists of the sonic hedgehog signaling (Shh) pathway - cell viability counter screen (AID 1259366). Further: nearly all actives have a fitted effect of over 50% in size. Further: potency means the concentration at half of the fitted maximal effect. An outline of the steps: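 Fluorescence from CellTiter-Fluor reports live cells in this counter screen. NIH/3T3-derived Gli1-Luc reporter cells receive test compounds for 24hr at 37C; reagent goes in at 23hr.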
A short description of assay [9]: qHTS assay to identify small molecule phospholipidosis (PLD) inducers (AID 1259344; active means well fitted curve in the direction sought with a large enough effect; an effect the other way counts as inactive or inconclusive). An outline of the steps:
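HepG2 cells grown on collagen I take up LipidTOX Red while exposed to compound for 24 h; after fixation they are imaged at 20x and pit metrics are extracted.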
On the % scale 0 is the no-effect control and ±100 the full control effect.

Chain of Estrogen receptor (Homo sapiens) (P03372 whole entry, looked up): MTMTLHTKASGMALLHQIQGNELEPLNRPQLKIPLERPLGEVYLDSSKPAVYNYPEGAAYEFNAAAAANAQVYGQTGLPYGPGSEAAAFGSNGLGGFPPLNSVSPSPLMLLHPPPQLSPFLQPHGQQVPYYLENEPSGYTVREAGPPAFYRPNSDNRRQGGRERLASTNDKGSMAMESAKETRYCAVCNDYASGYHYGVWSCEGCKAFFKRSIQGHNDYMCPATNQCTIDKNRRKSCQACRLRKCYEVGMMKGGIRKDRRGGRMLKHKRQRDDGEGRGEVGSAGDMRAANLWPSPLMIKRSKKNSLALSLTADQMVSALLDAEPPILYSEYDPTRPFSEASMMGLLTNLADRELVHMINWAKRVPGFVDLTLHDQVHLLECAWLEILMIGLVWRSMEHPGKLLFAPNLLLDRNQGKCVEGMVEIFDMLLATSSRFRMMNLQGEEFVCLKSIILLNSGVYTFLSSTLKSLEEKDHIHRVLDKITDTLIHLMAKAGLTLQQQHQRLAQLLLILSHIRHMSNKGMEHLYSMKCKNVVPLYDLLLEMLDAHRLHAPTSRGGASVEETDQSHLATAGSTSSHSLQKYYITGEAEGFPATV

In the case of `Cc1c(C)c([N+](=O)[O-])c(C(C)(C)C)c([N+](=O)[O-])c1C`, the Potency entry in assay [1], in [2], in assay [3], in [4], in assay [5] and in assay [6] was “inactive” throughout. For the same compound, the Potency entry in assay [7] was “inactive”.

In the case of `O=C1c2ccccc2C(=O)N1SC1CCCCC1`, the Potency entry in assay [1], in [2], in assay [5], in assay [6] and in [7] was “inactive” each time. Also, the Potency in assay [3] was 61.1 µM (active); in assay [8], 30.6 µM (active).

`CCCC1CCC(=O)CC1`: the Potency result in [1], in [2], in assay [3], in assay [4], in assay [5] and in assay [8] was “inactive” throughout. Also, the Potency result in assay [6] and in assay [7] was “inactive” in each case.

On to `CCCCCCCCCCCCCC[N+](C)(C)Cc1ccccc1`, for which the Potency result in assay [1], in [9], in assay [4], in [5] and in assay [7] was “inactive” each time. Also, the Potency is 49.3 µM (active) in assay [2]; 27.7 µM (active) and 15.8 mM (active) in assay [3]; 27.7 µM (active) and inactive in assay [6].

`CCc1oc2ccccc2c1C(=O)c1cc(I)c(O)c(I)c1`: the Potency result in assay [1], in assay [2], in assay [9], in assay [4], in assay [5] and in assay [6] was “inactive” each time. In addition, the Potency result in [7] was “inactive”.

`Cc1ccc(-c2ccccc2)cc1`: the Potency entry in [1], in [2], in assay [4], in assay [5], in assay [8] and in assay [6] was “inactive” in each case. Besides, in assay [7], the Potency result was “inactive”.

In the case of `O=c1[nH]c(=O)n([C@H]2C[C@H](O)[C@@H](CO)O2)cc1F`, the Potency result in assay [1], in [2], in [9], in assay [4], in [5] and in assay [8] was “inactive” throughout. Also, the Potency result in [6] and in [7] was “inactive” throughout.

With `CCC(C)n1ncn(-c2ccc(N3CCN(c4ccc(OC[C@H]5CO[C@](Cn6cncn6)(c6ccc(Cl)cc6Cl)O5)cc4)CC3)cc2)c1=O` (stereo partly drawn), the Potency result in assay [1], in assay [2], in assay [4], in [5], in assay [8] and in assay [6] was “inactive” each time. For the same compound, the Potency entry in assay [7] was “inactive”.

As to `C=CC(C)(CCC=C(C)C)OC=O` (stereo not drawn), the Potency result in [1], in assay [2], in [4], in [5], in assay [8] and in assay [6] was “inactive” each time. For the same compound, in assay [7], the Potency result was “inactive”.

With `Cc1ccc(C(C)C)cc2c(C)ccc1-2`, the Potency result in assay [1], in assay [2], in [9], in [4], in assay [5] and in assay [8] was “inactive” each time. For the same compound, the Potency entry in assay [6] and in [7] was “inactive” throughout.

Consider `[Cu+]`, for which the Potency entry in assay [1], in assay [2], in assay [4], in [5], in assay [8] and in assay [6] was “inactive” throughout. The Potency result in [7] is “inactive”.

`CC/C=C\CCCCCO`: the Potency result in assay [1], in [2], in assay [4], in assay [5], in assay [8] and in [6] was “inactive” throughout. In assay [7], the Potency entry was “inactive”.

For the compound `NC[C@H]1O[C@H](O[C@H]2[C@H](O[C@@H]3O[C@H](CO)[C@@H](O)[C@H]3O)C(O)[C@H](N)C[C@@H]2N)[C@H](N)[C@@H](O)[C@@H]1O` (stereo partly drawn), the activity change, negative = cytotoxicity was 2.08% [at 8.39 µM] (inactive) in assay [1] and -0.0056% [at 8.39 µM] (inactive) in assay [5]. In addition, the viability change, negative = cytotoxic in [2] is 2.91% [at 8.39 µM] (inactive); in [8] it was 2.25% [at 8.39 µM] (inactive); in [6], -1.51% [at 8.39 µM] (inactive). Moreover, the Potency entry in assay [9] was “inactive”. Besides, in [4], the activity change, negative = inhibition was -0.407% [at 8.39 µM] (inactive). For the same compound, the activity change in assay [7] was -1.1% [at 8.39 µM, stronger effect = higher value] (inactive).

Take `C[C@@H](O)[C@H](N)C(=O)O`: the figures for the activity change, negative = cytotoxicity in assay [1] and in [5] were -3.81% [at 19 µM] (inactive) and -2.68% [at 19 µM] (inactive), respectively. The viability change, negative = cytotoxic is 0.742% [at 19 µM] (inactive) in [2], 6.05% [at 19 µM] (inactive) in [8] and 3.97% [at 19 µM] (inactive) in assay [6]. Moreover, in assay [9], the Potency entry was “inactive”. Further, the activity change, negative = inhibition in assay [4] is -3.34% [at 19 µM] (inactive). For the same compound, the activity change in assay [7] was 0.344% [at 18.9 µM, stronger effect = higher value] (inactive).

For `C=Cc1ccccc1C=C`, the Potency result in assay [1], in assay [2], in assay [3], in assay [5], in assay [6] and in [7] was “inactive” throughout.

As to `Nc1ccc(Oc2ccc(Cl)cc2)cc1`, the Potency entry in [1], in assay [2], in [4], in assay [5], in assay [8] and in [6] was “inactive” in each case. The Potency entry in [7] was “inactive”.

With `COc1cccc2c1C(=O)c1c(O)c3c(c(O)c1C2=O)C[C@@](O)(C(C)=O)C[C@@H]3O[C@H]1C[C@H](N)[C@H](O)[C@H](C)O1`, the Potency was 30.8 µM (active) and 13.3 µM (active) in assay [1]; 48.9 µM (active) in [2]; 615 nM (active) and 2.11 µM (active) in assay [8]; 1.09 µM (active) and 1.88 µM (active) in assay [6]. Moreover, the PLD induction in assay [9] was -3.33% [at 7.66 µM] (inactive). In addition, the Potency entry in assay [4], in [5] and in assay [7] was “inactive” throughout.

With `Cc1nc(-c2ccc(Cl)cc2)oc1COC(C)(C)C(=O)O`, the Potency result in assay [1], in assay [2], in assay [9], in assay [4], in [5] and in assay [8] was “inactive” each time. Moreover, the Potency entry in assay [6] and in assay [7] was “inactive” throughout.

As for `CC1(C)CC(O)CC(C)(C)N1`, the Potency result in [1], in assay [2], in assay [4], in assay [5], in assay [8] and in [6] was “inactive” throughout.

On to `Cc1cc(-n2nc3ccc(Cl)cc3n2)c(O)c(C(C)(C)C)c1`, for which the Potency entry in [1], in [2], in assay [9], in [4], in assay [5] and in assay [8] was “inactive” in each case. Moreover, the Potency result in [6] and in [7] was “inactive” each time.

As for `CN(C)C(=O)COC(=O)Cc1ccc(OC(=O)c2ccc(N=C(N)N)cc2)cc1`, the Potency result in assay [1], in assay [2], in assay [9], in assay [5], in assay [8] and in assay [6] was “inactive” in each case. In addition, in assay [7], the Potency result was “inactive”. Moreover, the Potency in assay [4] was 0.0376 µM (active).

For `C=CCCC(=O)/C=C/C1C(C)=CCCC1(C)C` (stereo not drawn), the Potency result in assay [1], in assay [2], in assay [4], in assay [5], in [8] and in assay [6] was “inactive” each time. Further, in assay [7], the Potency result is “inactive”.

As to `Cc1ccc(C(=O)O)cc1`, the Potency result in assay [1], in assay [2], in assay [4], in assay [5], in assay [8] and in assay [6] was “inactive” throughout. For the same compound, in assay [7], the Potency entry is “inactive”.

On to `O=C1C(c2[nH]c3ccc(S(=O)(=O)O)cc3c2O)=Nc2ccc(S(=O)(=O)O)cc21`, for which the Potency result in assay [1], in assay [2], in assay [9], in assay [8], in [6] and in assay [7] was “inactive” each time. Further, the Potency in assay [4] was 54.5 µM (active).

Turning to `CC(C)NC[C@@H](O)COc1ccc(CC(N)=O)cc1`, the Potency result in assay [1], in assay [2], in assay [9], in assay [4], in assay [5] and in assay [8] was “inactive” throughout. Besides, the Potency result in assay [6] and in assay [7] was “inactive” each time.

Consider `COc1cccc(OC)c1C(=O)O`, for which the Potency result in [1], in assay [2], in assay [4], in assay [5], in [8] and in assay [6] was “inactive” each time. Further, the Potency result in [7] was “inactive”.

Take `CC(C)CCCCCOC(=O)CCS`: the Potency entry in assay [1], in assay [2], in assay [4], in assay [5], in [8] and in [6] was “inactive” in each case. Also, in assay [7], the Potency result is “inactive”.

These data come from PubChem BioAssay (Tox21).
